Calls of active or inactive are those of the source. Rule for the calls: active = hit-call score of the fitted dose curve at least 0.9, where 1 is the maximum; inactive = score below 0.9.

Sequence of X-box-binding protein 1 (Homo sapiens) (P17861 whole entry, looked up): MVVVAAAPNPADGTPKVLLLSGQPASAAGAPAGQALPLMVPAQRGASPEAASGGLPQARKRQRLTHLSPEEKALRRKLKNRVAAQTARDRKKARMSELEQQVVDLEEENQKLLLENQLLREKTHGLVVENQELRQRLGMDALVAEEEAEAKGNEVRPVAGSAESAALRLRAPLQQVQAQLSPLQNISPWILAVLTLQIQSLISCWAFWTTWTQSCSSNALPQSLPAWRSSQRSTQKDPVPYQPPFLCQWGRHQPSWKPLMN

For the assay, the target named is X-box-binding protein 1 (Homo sapiens) (UniProt P17861). Put plainly: ATG_Xbp1_CIS: Attagene CIS-FACTORIAL HepG2 Assay for human X-box Binding Protein 1 (XBP1) (AID 2282972). To be noted: HepG2 XBP1 cis-element reporter, Attagene multiplex; actives raise or lower the signal. As for the experimental part:
ATG_CIS is a cell-based, multiplexed-readout assay that uses HepG2, a human liver cell line, with measurements taken at 24 hours after chemical dosing in a 24-well plate.ATG_Xbp1_CIS is one of 52 assay component(s) measured or calculated from the ATG_CIS assay. It is designed to make measurements of mRNA induction, a form of inducible reporter, as detected with fluorescence intensity signals by Reverse transcription polymerase chain reaction (RT-PCR) and Capillary electrophoresis technology.Data from the assay component ATG_Xbp1_CIS was analyzed into 1 assay endpoint. This assay endpoint, ATG_Xbp1_CIS, was analyzed with bidirectional fitting relative to DMSO as the negative control and baseline of activity. Using a type of inducible reporter, measures of mRNA for gain or loss-of-signal activity can be used to understand the reporter gene at the transcription factor-level as they relate to the gene XBP1. Furthermore, this assay endpoint can be referred to as a primary readout, because this assay has produced multiple assay endpoints where this one serves a reporter gene function. To generalize the intended target to other relatable targets, this assay endpoint is annotated to the dna binding intended target family, where the subfamily is basic leucine zipper.
Human liver HepG2 cells are transiently transfected with multiple reporter transcription units (MRTUs) in 6-well plates using FuGene 6 reagent (Roche; 3 ml FuGene/1 mg DNA). The MRTU constructs are regulated by a cis-regulating element (promoter). […] A major difference between the CIS and TRANS system is that in CIS activities of endogenous TFs are measured, whereas the TRANS assay evaluates changes in activities of exogenous, chimeric NR-Gal4 proteins. […] At the end of 24 hour incubation, total RNA was isolated using TriZol reagent (Invitrogen). The isolated RNA is then reverse-transcribed using oligo(dT) primer and Mo-MLV reverse transcriptase (Invitrogen) with DNAse I (Ambion) treatment for 30 min. The one-tenth of the produced cDNA was amplified by PCR using Taq DNA polymerase (Invitrogen) and two reporter sequence-specific primers. The PCR products were fluorescently labeled by primer extension with 6-arboxyfluorescein (6-FAM) 5'-labeled reporter sequence-specific primer (2 min at 95 C, 20 s at 68 C and 10 min at 72 C) and these products were digested with 5U of HpaI (New England Biolabs) for 2h at 37 C. The fragments were purified using Qiaquick PCR columns (Qiagen), analyzed on an ABI 3130xL genetic analyzer (Applied Biosystems) with peak positions identified by using a set of X-rhodamine (ROX)-labeled MapMarker1000 molecular weight standards (BioVentures). The raw capillary electrophoresis data was processed using Attagraph software (Attagene).
For the compound `CC(=O)CCC(=O)O`, the call was inactive.
Turning to `CC(CCO)CC(C)(C)C` (stereo not given), the result was inactive.
On the same count and under the same terms, next, `CC(C)OB(OC(C)C)OC(C)C`: “inactive”; `COc1ccc(N)c(C)c1`: “inactive”; `CC1(C)CC(=O)CC(C)(C)N1`: “inactive”.
`CCCCCC#CC(=O)OC`: the compound was called inactive.
Turning to `C=CC(C)(CCC=C(C)C)OC(=O)CC` (stereo not given), the result was inactive.
Same read-out and setting: next, `Nc1ccn([C@H]2CC[C@@H](CO)O2)c(=O)n1`: “inactive”.
Turning to `NS(=O)(=O)c1cc(C(=O)O)c(NCc2ccco2)cc1Cl`, the call was inactive.
On to `CCOc1ccc(NC(C)=O)cc1`, for which the compound was classed as inactive.
With `CCCCCCCCCCCCOCCOS(=O)(=O)O`, the outcome was inactive.
On the same count and under the same terms, next, `CC(=O)CCC=C(C)CCC=C(C)C`: “inactive”.
As for `C=CCOCC(O)CO` (stereo not given), the call was inactive.
Same read-out and setting: for `Cc1cccc(C)c1` the value was “inactive”; for `N=C1N=C(N)c2ccccc21`, “inactive”; for `CCC=C(C)C=O`, “inactive”.
In the case of `C[N+](C)(C)CCO`, the compound was called inactive.
Still for that read-out and setting: for `CC(=O)Oc1c(C)c(C)c2c(c1C)CC[C@@](C)(CCC[C@H](C)CCC[C@H](C)CCCC(C)C)O2` the value was “inactive”; for `NC(=O)c1c(Cl)cccc1Cl`, “inactive”; for `C=COCC1CCC(COC=C)CC1` (stereo not given), “inactive”.
`CCCCC/C=C\C=C\C(=O)OCC`: the AC50 is 61.1 µM (active).
For the compound `c1ccc(OCCOc2ccccc2)cc1`, the call was inactive.
Regarding `CCCCC(CC)COCCO` (stereo not given), the result was inactive.
Same read-out and setting: for `CCC(C)(CCCC(C)C)OC(C)=O` (stereo not given) the value was “inactive”.
For `CCC(=O)OC(C)(C)C1CC=C(C)CC1` (stereo not given), the result was inactive.
On to `CCOC(=O)CCCCCCCCC(=O)OCC`, for which the compound was called inactive.
Consider `COc1ccccc1NC(=O)CC(C)=O`, for which the result was inactive.
On the same count and under the same terms, for `NC(=O)NC(N)=O` the value was “inactive”; for `CC(C)CCOC(=O)CC(C)C`, “inactive”; for `CN1CCc2cccc3c2[C@H]1Cc1ccc(O)c(O)c1-3`, “inactive”.
The same measure, in the same setting: for `CC(=O)OC/C=C(C)/C=C/C=C(C)/C=C/C1=C(C)CCCC1(C)C` the value was “inactive”.
For `CC(C)CCCC(C)(C)O`, the result was inactive.
As for `CC(=O)Nc1cc(S(=O)(=O)O)cc2cc(S(=O)(=O)O)c(N=Nc3ccccc3)c(O)c12`, the compound was called inactive.
For `CCCCCCOc1ccc(O)cc1`, the compound was called inactive.
The same measure, in the same setting: for `CCCCC1CCCCC(=O)O1` (stereo not given) the value was “inactive”; for `CCCO`, “inactive”.
Same read-out and setting: next, `CC(CO)c1ccccc1` (stereo not given): “inactive”.
On the same count and under the same terms, for `O=C(O)c1ccco1` the value was “inactive”; for `NCCN1CCNCC1`, “inactive”; for `Nc1ccc(O)c(N)c1`, “inactive”.

Broadly, the AC50 is the concentration giving half of the maximal activity seen.

The record behind these values is PubChem BioAssay (EPA / NIEHS).
